Experimental data published in the antibiotic and cytotoxicity screens of Wong et al. (2023).
About 1,500 (3.8%) of roughly 39,000 compounds were called active. Shown is part of a subset that was picked to be rich in actives.

tested on: HSkMC (human skeletal muscle cells); assay: cytotoxicity call (relative viability < 0.9); details: 10 µM

SMILES	cytotoxicity call
C[C@H](CO)N1C[C@H](C)[C@H](CN(C)C(=O)Nc2ccc3c(c2)OCO3)Oc2ccc(NC(=O)Nc3ccc(C(F)(F)F)cc3)cc2CC1=O	inactive
C[C@@H]1CN([C@H](C)CO)C(=O)c2cc(NS(C)(=O)=O)ccc2O[C@@H]1CN(C)Cc1ccc(C(=O)O)cc1	inactive
O=C(O)c1ccc(CCO)s1	inactive
C[C@@H]1CN([C@H](C)CO)C(=O)Cc2cc(NC(=O)Nc3ccc(C(F)(F)F)cc3)ccc2O[C@H]1CN(C)C(=O)NC1CCCCC1	inactive
C[C@@H]1CN([C@@H](C)CO)C(=O)c2ccccc2-c2ccccc2CO[C@@H]1CN(C)Cc1cccc(C(F)(F)F)c1	active
COc1ccc(S(=O)(=O)Nc2cccc3c2O[C@H](CN(C)S(=O)(=O)c2ccc(C)cc2)[C@@H](C)CN([C@H](C)CO)C3=O)cc1	inactive
COc1ccc(S(=O)(=O)Nc2ccc3c(c2)CC(=O)N([C@H](C)CO)C[C@H](C)[C@@H](CN(C)Cc2ccc(-c4ccccc4)cc2)O3)cc1	inactive
Cc1noc(C)c1S(=O)(=O)Nc1ccc2c(c1)C(=O)N([C@H](C)CO)C[C@H](C)[C@H](CN(C)C(=O)Nc1ccc(C(F)(F)F)cc1)OCCCC[C@H](C)O2	active
Cc1noc(C)c1NC(=O)Nc1ccc2c(c1)C(=O)N([C@H](C)CO)C[C@@H](C)[C@H](CN(C)Cc1ccc(-c3ccccc3)cc1)O2	inactive
C[C@H](CO)N1C[C@H](C)[C@@H](CN(C)C(=O)Nc2ccc(C(F)(F)F)cc2)Oc2c(NS(=O)(=O)c3ccc(Cl)cc3)cccc2C1=O	inactive
COc1ccc2c3c(n(c2c1)C)[C@@H](CO)N(C[C@]13CN(C1)C(=O)C)C(=O)CN1CCOCC1	inactive
CN1C(=O)COc2cc(N)ccc21	inactive
CC1(C)OC2CC3C4CCC5=CC(=O)CCC5(C)C4(F)C(O)CC3(C)C2(C(=O)CCl)O1 (stereo not given)	inactive
C[C@H](CO)N1C[C@H](C)[C@H](CN(C)C(=O)Nc2ccc(C(F)(F)F)cc2)OCCCC[C@H](C)Oc2ccc(NS(=O)(=O)c3ccc(Cl)cc3)cc2C1=O	inactive
Cc1noc(C)c1S(=O)(=O)N(C)C[C@@H]1Oc2ccc(NC(=O)C3CC3)cc2CC(=O)N([C@H](C)CO)C[C@@H]1C	inactive
C[C@@H]1CCCCO[C@@H](CN(C)Cc2ccc(Cl)c(Cl)c2)[C@@H](C)CN([C@@H](C)CO)C(=O)c2cc(NC(=O)c3ccccc3)ccc2O1	inactive
C[C@H]1CN([C@@H](C)CO)C(=O)c2ccccc2-c2ccccc2CO[C@H]1CN(C)Cc1ccc(Cl)c(Cl)c1	active
